From PubChem BioAssay AID504648 (National Center for Advancing Translational Sciences (NCATS), 2011)
The whole screen tested about 390,000 compounds, of which about 610 (0.16%) were called active. Another 4% or so got no clear call; they are omitted. Calls follow the shape of the dose curve; as a rule, active = well fitted inhibition curve with a large enough effect; inconclusive = small, poorly fitted or top-dose-only effect, or effect the other way, or another doubt; inactive = no such curve, though single readings can be large or run the other way. What follows is part of a selection rich in actives, with near analogues and random picks from the rest. A call without a number means that no potency is given here.

assay: Nrf2 qHTS screen for inhibitors: counterscreen for cytotoxicity; details: A549 ARE-Fluc cells, CellTiter-Fluor viability, 18-24 h; series mostly up to 46 µM
Procedure, shortened: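 Cytotoxicity counterscreen: CellTiter-Fluor fluorescence was measured in A549 ARE_Fluc cells after 18-24 h of compound exposure in a concentration series. The subsequent BugLite luminescent read reports ARE-luciferase activity.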
Potency is read from the fitted curve at half-maximal effect.

Row | SMILES | Potency
1 | CCCS(=O)(=O)N1CCC(n2c(C(F)(F)F)nc3cccnc32)CC1 | inactive
2 | COc1ccc(C2Nc3ccccc3C(=O)N2Cc2ccc(Cl)cc2)cc1COc1ccc(NC(C)=O)cc1 (stereo not given) | inactive
3 | CC(=O)Nc1ccc(C(=O)Nc2cccc(S(=O)(=O)NC3=NCCC3)c2)cc1 | inactive
4 | COc1ccc(C2=Nn3c(nnc3-c3ccccc3O)SC2)cc1 | inactive
5 | COc1ccccc1C(=O)OCc1cc(=O)n2nc(-c3cccs3)sc2n1 | inactive
6 | COc1cccc(C(=O)NC2CCN(C#N)CC2)c1 | inactive
7 | O=[S+]([O-])(c1ccc(OC(F)(F)F)cc1)N1CCN([S+](=O)([O-])c2ccc3c(c2)OCCO3)CC1 | inactive
8 | Cc1noc(C)c1-c1ccc2ncnc(NCc3ccc(F)c(F)c3)c2c1 | inactive
9 | COc1ccc(C(=O)N(Cc2ccccc2)Cc2ccc(OC)c(COc3ccc(NC(C)=O)cc3)c2)c(O)c1 | inactive
10 | CCOC(=O)CNC(=O)c1cc2c(=O)n3cccc(C)c3nc2s1 | inactive
11 | CCOc1ccccc1NC(=O)CN1CCCN(Cc2cccc(Cl)c2)S1(=O)=O | inactive
12 | COC(=O)c1ccccc1S(=O)(=O)Nc1ccc(OC)cc1 | inactive
13 | CCOC(=O)c1c(C)[nH]c2c1-c1ccccc1C(=O)C2=O | 23.1 µM (active)
14 | Cc1ccc(NC(=O)C(Cc2ccccc2)NS(=O)(=O)c2ccc3c(c2)oc(=O)n3C)cc1C (stereo not given) | inactive
15 | C=CC(=O)Nc1ccc(Nc2ccnc(Nc3ccc(N4CCN(C)CC4)cc3)n2)cc1 | 9.2 µM (active)
16 | CC(=O)NC(c1cccs1)c1cc(Cl)c2cccnc2c1O (stereo not given) | inactive
17 | Cc1ccc(NC(=O)c2cc(S(=O)(=O)NCCC3=CCCCC3)ccc2F)cc1C | inactive
18 | COc1cc(/C=N/NC(=O)Nc2ccccc2)ccc1OCCOc1ccccc1C | 5.8 µM (active)
19 | Cc1ccc(C(=O)NC2CCN(C#N)CC2)cc1 | inactive
20 | Cc1ccc(-c2nc(=N)sn2Cc2ccccc2)cc1 | inactive

Row | SMILES | Potency
21 | COC(=O)Cc1csc(/N=C/c2c(O)n(-c3cccc(C(F)(F)F)c3)c(=O)c3ccccc23)n1 | inactive
22 | O=C(Nc1cccc2cccnc12)C(F)(F)F | inactive
23 | CCc1ccc(NC(=O)Cn2c(=O)n(CCC(=O)NCc3ccc4c(c3)OCO4)c(=O)c3ccccc32)cc1 | inactive
24 | CC1CC(=NNC(=O)C2COc3ccccc3O2)CC(C)(C)C1 (stereo not given) | inactive
25 | O=C1CN(Cc2ccccc2)S(=O)(=O)c2ccccc21 | inactive
26 | Cc1ccc(S(=O)(=O)NC(C(=O)N2CCOCCOCCOCCOCC2)c2ccccc2)cc1 (stereo not given) | inactive
27 | CC(Nc1ncnc2ccc(-c3ccc4c(c3)OCO4)cc12)c1ccco1 (stereo not given) | inactive
28 | CCOc1ccc(N=Cc2c(O)n(-c3cccc(C)n3)c(=O)c3ccccc23)cc1 | 18.4 µM (active)
29 | Cc1ccc(-c2nc(CS(=O)(=O)CC(=O)NCc3ccccc3Cl)c(C)o2)cc1 | inactive
30 | COc1ccccc1NC(=O)CSC1=Nc2ccccc2C2=NC(CC(=O)NCc3cccs3)C(=O)N12 (stereo not given) | inactive
31 | Cc1ccc(-c2nnc3ccc(SCC(N)=O)nn23)cc1 | inactive
32 | O=C1c2ccccc2C(=O)N1c1ccc(S(=O)(=O)N2CCOCC2)c2ccccc12 | inactive
33 | Cc1cc(NS(=O)(=O)c2ccc3oc(=O)c4ncn(C)c4c3c2)ccc1Br | inactive
34 | Cc1ccc(C)c(CN2C(=O)c3ccccc3S(=O)c3ccc(C(=O)N4CCOCC4)cc32)c1 (stereo not given) | inactive
35 | Oc1ccc(Cl)cc1C1C=C(c2ccc3c(c2)OCO3)NC(c2c(F)cccc2Cl)N1 (stereo not given) | inactive
36 | COC(=O)CCc1ccccc1S(=O)(=O)N(CCC(=O)OC)Cc1ccccc1 | inactive
37 | CCCCCCC1(C)NC(c2ccc3c(c2)OCO3)=CC(c2ccccc2O)N1 (stereo not given) | inactive
38 | Cc1ccc(S(=O)(=O)N2CCN(c3nc(-n4cnc5ccccc54)nc4ccccc34)CC2)cc1 | inactive
39 | CCOc1cc(C2C(C(=O)Nc3ccc(OC)cc3)=C(C)Nc3nc(SC)nn32)ccc1O (stereo not given) | inactive
40 | COc1ccc(C2Nc3ccccc3C(=O)N2Cc2ccc(CNC(=O)CO)cc2)cc1COc1ccc(NC(C)=O)cc1 (stereo not given) | inactive

Row | SMILES | Potency
41 | O=C1CCCC2=C1[C@@]1(CCC(c3ccccc3)C1)N=C(Nc1nc3ccccc3o1)N2 (stereo not given in full) | inactive
42 | COc1ccc(Br)cc1C1C2C=CCC(C)C2C(=O)N1Cc1ccccc1 (stereo not given) | inactive
43 | Cc1ccc(NS(=O)(=O)c2ccc(C(=O)NCCCN3CCOCC3)cc2)cc1 | inactive
44 | COc1ccc(-c2ccc3ncnc(NCc4cccs4)c3c2)cc1OC | inactive
45 | CC(/C=C/c1ccco1)=N/NC(=O)C1COc2ccccc2O1 (stereo not given) | inactive
46 | COc1cc(OC)c2ccc(=O)oc2c1C(CCN1CCN(c2ccccc2)CC1)c1ccc2c(c1)OCO2 (stereo not given) | 23.1 µM (active)
47 | CCOc1ccc(NC(=O)c2c(NCc3cccc(OC)c3OC)sc3c2CCC3)cc1 | inactive
48 | O=C(NC(Nc1nc2ccc([N+](=O)[O-])cc2s1)(C(F)(F)F)C(F)(F)F)c1ccccc1 | 10.3 µM (active)
49 | CCOC(=O)C1CCN(c2ncnc3c2c(-c2ccccc2)cn3-c2cccc(C)c2)CC1 | inactive
50 | COc1ccc2c(CNCCc3ccccc3C)c(C(=O)O)n(Cc3ccccc3C)c2c1 | inactive
51 | COc1ccc(C2=NC(c3ccncc3)=Nc3ccc(Br)cc3N2)cc1 | inactive
52 | CCn1cc(/C=C2/SC(=S)NC2=O)c(C)n1 | 18.4 µM (active)
53 | COC(=O)c1ccc(OC)c(Cn2c(=O)n(Cc3ccccc3)c(=O)c3c2c2cc(OC)ccc2n3C)c1 | inactive
54 | COc1cc(Cl)c(C)cc1NC(=O)CCc1nc2cccnc2n1Cc1cccs1 | inactive
55 | O=C(NCc1nnc(C(=O)Nc2ccc(C(F)(F)F)cc2Cl)o1)c1ccccc1 | inactive
56 | CCOc1ccc(Br)cc1CSC(=N)N | 20.6 µM (active)
57 | C/C(=N\NC(=O)Cc1ccc(Cl)cc1)c1ccccn1 | 2.31 µM (active)
58 | OC[C@@H]1O[C@H](n2cnc3c(SCc4ccccc4)ncnc32)[C@H](O)[C@H]1O | inactive
59 | Cc1ccc(-c2nc(SCc3ccc(Br)cc3)n3[nH]c(=O)cc3n2)cc1 | inactive
60 | COc1ccc(NC(=O)CSc2nc3ccccc3n2CC(=O)N2CCCCC2C)cc1 (stereo not given) | inactive
